The text below walks through data of paper PMC7862700, “An all-to-all approach to the identification of sequence-specific readers for epigenetic DNA modifications on cytosine”.

Holding throughout (experiment): DAPPL (digital affinity profiling via proximity ligation, sequencing); 10 mM Tris-HCl pH 7.5, 50 mM NaCl, 1 mM DTT, 4% glycerol, room temperature, 30 min; GST-TFs on glutathione beads, 16-mer random dsDNA library, 0.1% formaldehyde crosslink after washing; high values mean tight binding
What all share (settings): protein: recombinant; tags: N-terminal GST; dsDNA, one strand shown

For assay [1], the target named is T1, FLI1 (Homo sapiens, UniProt Q01543 1-452).
T1 sequence: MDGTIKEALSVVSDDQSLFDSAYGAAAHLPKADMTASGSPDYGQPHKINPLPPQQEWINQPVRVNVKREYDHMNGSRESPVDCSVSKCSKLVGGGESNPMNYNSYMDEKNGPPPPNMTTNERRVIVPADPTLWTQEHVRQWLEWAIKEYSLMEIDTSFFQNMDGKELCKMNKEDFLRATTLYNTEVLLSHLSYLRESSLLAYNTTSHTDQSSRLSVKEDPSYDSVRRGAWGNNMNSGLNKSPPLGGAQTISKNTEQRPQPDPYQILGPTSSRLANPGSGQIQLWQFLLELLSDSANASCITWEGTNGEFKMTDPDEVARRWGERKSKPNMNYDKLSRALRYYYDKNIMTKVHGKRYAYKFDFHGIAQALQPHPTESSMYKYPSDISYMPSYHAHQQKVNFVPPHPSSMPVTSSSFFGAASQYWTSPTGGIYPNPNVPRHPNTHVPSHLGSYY
Summed up:
(§1)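 A tag-only sample was pooled with DNA-barcoded human transcription factors that had been expressed in yeast as GST fusions and captured on glutathione beads. The pools were incubated for 30 min at room temperature with 200 nmole of a random double-stranded 16-mer DNA library in Tris/NaCl/DTT/glycerol buffer, then washed, crosslinked with 0.1% formaldehyde, proximity-ligated (BsaI/T4 ligase, 1 h, 37 °C), PCR-amplified and sequenced on an Illumina NextSeq500. Binding signal is each hexamer's read frequency for a factor divided by its frequency for the tag-only sample.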

Assay [2] addresses T2, ELK1 (Homo sapiens, UniProt P19419 1-428).
T2 sequence: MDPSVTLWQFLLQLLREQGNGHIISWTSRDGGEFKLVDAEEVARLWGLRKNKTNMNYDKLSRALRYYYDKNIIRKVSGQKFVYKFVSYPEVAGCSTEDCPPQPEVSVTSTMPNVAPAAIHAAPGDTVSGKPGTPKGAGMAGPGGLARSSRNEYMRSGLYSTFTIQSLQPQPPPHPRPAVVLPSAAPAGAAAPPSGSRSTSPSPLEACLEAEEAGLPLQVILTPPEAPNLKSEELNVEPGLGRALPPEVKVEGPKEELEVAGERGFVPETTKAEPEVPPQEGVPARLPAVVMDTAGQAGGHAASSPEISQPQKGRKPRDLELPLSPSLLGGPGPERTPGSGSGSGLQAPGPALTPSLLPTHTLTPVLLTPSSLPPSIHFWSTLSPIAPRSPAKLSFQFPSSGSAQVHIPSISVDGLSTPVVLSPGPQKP
The method in brief:
as §1

For assay [3], the target named is T3, GABPA (Homo sapiens, UniProt Q06546 1-454).
T3 sequence: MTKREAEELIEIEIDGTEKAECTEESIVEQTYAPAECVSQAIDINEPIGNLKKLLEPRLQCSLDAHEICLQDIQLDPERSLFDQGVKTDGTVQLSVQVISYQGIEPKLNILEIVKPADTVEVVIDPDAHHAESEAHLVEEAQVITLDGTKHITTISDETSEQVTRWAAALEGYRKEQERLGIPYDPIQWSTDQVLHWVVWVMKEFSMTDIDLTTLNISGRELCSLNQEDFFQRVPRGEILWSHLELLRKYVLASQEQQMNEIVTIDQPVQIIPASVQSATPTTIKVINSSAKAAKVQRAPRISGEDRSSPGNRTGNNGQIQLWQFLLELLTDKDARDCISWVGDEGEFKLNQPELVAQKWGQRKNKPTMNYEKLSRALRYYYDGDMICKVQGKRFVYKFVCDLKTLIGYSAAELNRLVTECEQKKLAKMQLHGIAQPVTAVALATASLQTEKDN
Summed up: as §1

For assay [4], the target named is T4, ERG (Homo sapiens, UniProt P11308 1-479).
T4 sequence: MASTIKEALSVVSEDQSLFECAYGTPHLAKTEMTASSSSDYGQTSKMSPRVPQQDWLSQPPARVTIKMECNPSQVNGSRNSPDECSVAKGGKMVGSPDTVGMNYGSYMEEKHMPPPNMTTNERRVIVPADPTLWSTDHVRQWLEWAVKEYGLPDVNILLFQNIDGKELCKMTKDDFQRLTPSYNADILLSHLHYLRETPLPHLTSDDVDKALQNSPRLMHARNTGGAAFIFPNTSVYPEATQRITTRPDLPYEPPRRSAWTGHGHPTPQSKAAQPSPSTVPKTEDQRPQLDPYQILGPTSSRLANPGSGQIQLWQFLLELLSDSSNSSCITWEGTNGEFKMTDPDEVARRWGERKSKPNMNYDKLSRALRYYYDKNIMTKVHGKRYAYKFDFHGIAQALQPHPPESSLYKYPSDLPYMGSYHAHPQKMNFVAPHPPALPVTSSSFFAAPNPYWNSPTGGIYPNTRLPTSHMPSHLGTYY
The method in brief: as §1

In assay [5] the target is ELF1 (Homo sapiens, UniProt P32519 1-619). Summed up: as §1
ELF1, sequence (P32519 whole entry): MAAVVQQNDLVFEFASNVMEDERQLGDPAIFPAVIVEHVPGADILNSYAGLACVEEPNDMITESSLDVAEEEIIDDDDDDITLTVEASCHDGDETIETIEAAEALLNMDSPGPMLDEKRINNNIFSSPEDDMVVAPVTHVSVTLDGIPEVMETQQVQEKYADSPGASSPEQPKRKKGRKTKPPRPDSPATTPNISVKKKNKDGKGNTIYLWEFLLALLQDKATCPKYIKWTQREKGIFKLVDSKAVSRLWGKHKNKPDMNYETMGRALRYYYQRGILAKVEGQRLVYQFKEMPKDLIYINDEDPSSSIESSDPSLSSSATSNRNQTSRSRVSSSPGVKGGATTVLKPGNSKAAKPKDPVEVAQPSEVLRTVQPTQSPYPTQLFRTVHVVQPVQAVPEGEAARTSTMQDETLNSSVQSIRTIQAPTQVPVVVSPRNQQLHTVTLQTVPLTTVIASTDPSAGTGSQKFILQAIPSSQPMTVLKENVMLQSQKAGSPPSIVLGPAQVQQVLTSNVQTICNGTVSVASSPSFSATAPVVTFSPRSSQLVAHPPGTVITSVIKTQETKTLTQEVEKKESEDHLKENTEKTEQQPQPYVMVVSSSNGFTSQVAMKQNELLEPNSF
In assay [6] the target is T5, EHF (Homo sapiens, UniProt Q9NZC4 1-300).
T5 sequence: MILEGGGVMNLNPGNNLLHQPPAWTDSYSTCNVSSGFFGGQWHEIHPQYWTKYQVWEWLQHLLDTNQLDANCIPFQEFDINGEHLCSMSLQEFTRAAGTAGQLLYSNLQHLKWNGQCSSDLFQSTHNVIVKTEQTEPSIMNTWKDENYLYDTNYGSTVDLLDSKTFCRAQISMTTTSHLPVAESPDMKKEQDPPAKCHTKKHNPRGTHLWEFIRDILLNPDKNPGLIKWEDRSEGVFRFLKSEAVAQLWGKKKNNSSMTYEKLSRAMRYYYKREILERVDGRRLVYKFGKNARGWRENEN
The method in brief:
as §1

The target of assay [7] is SPI1 (Homo sapiens, UniProt P17947 1-270). Summed up: as §1
In assay [8] the target is SPIB (Homo sapiens, UniProt Q01892 1-262). The method in brief:
as §1

Assay [9] concerns the target T6, ELK3 (Homo sapiens, UniProt P41970 1-407).
T6 sequence: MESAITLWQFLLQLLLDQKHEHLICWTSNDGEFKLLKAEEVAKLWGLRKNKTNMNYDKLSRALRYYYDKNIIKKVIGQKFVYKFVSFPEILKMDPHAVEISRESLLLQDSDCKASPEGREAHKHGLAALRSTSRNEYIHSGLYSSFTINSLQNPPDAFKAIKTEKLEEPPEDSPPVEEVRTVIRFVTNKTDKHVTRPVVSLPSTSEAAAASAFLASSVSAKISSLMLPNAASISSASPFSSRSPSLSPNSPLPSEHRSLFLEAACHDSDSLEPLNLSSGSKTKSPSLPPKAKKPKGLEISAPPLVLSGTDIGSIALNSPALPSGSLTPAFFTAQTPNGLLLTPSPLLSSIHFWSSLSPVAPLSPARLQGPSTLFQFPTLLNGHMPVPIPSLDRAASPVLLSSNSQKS
Summed up: as §1

The target of assay [10] is T7, FEV (Homo sapiens, UniProt Q99581 1-238).
T7 sequence: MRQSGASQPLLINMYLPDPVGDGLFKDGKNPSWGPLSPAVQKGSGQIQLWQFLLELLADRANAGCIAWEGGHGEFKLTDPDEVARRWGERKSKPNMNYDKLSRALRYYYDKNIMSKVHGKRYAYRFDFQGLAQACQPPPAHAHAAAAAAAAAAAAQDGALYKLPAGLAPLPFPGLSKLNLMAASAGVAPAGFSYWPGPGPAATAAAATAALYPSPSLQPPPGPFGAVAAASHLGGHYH
The method in brief:
as §1

Assay [11] addresses ETV5 (Homo sapiens, UniProt P41161 1-510). The method in brief: as §1
The target in assay [12] is T8, SPIC (Homo sapiens, UniProt Q8N5J4 1-248).
T8 sequence: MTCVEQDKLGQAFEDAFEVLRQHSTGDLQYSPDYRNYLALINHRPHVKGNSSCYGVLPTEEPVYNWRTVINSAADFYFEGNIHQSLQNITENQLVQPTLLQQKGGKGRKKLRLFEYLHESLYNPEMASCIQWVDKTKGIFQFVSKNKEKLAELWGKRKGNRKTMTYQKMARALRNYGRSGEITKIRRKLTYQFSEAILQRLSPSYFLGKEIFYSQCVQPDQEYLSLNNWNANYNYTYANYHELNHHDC
Summed up:
as §1

In assay [13] the target is ELF4 (Homo sapiens, UniProt Q99607 1-663). The method in brief:
as §1

In assay [14] the target is T9, ELK4 (Homo sapiens, UniProt P28324-2 1-405).
T9 sequence: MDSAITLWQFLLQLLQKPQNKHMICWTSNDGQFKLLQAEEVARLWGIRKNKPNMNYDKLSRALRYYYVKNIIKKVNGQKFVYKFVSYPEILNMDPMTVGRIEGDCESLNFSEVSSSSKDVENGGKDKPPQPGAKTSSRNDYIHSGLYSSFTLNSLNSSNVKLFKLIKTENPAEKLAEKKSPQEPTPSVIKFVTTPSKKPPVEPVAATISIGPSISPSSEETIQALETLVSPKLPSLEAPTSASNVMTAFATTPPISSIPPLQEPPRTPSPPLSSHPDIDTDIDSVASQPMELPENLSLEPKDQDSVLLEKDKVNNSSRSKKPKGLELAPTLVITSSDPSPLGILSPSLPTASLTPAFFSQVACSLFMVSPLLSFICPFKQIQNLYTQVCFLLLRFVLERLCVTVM
The method in brief:
as §1

Assay [15] has as its target T10, ETV2 (Homo sapiens, UniProt O00321 1-342).
T10 sequence: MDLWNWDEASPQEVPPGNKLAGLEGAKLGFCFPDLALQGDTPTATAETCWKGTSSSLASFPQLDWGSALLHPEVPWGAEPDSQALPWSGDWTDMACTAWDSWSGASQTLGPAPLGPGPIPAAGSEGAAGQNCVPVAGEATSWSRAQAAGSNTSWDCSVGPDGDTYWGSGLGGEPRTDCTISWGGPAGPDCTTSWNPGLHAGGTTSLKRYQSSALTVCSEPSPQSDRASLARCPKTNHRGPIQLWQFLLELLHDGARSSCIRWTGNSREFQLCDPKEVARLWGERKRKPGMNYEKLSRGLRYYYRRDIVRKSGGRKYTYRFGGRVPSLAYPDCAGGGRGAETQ
Summed up: as §1

For assay [16], the target named is T11, ELF3 (Homo sapiens, UniProt P78545 1-371).
T11 sequence: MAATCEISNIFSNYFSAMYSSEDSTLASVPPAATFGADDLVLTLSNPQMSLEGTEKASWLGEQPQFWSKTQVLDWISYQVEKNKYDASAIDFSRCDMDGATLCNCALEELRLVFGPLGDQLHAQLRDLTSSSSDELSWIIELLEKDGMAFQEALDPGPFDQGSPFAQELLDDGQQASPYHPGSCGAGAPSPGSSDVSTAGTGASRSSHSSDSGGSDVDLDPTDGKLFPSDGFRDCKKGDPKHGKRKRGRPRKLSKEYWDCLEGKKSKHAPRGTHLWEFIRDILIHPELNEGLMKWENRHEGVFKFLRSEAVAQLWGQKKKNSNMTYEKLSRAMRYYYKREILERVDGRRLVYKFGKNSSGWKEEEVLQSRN
Summed up: as §1

The target in assay [17] is ETV1 (Homo sapiens, UniProt P50549 1-477). The method in brief:
as §1

ETV5, sequence (P41161 whole entry): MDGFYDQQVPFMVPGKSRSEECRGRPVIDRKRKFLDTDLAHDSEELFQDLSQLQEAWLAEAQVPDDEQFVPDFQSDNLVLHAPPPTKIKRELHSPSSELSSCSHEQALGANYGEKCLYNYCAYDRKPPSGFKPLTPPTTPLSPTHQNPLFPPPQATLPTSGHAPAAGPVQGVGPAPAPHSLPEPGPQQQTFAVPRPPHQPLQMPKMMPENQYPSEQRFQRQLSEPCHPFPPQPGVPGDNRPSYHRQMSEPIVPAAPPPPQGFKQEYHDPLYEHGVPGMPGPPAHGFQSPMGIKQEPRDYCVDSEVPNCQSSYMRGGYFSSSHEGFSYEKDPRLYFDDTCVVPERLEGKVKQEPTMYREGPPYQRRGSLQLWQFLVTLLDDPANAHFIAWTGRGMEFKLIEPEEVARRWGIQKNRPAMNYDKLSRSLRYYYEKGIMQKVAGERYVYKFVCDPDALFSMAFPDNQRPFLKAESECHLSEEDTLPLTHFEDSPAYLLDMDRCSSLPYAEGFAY
ETV1, sequence (P50549 whole entry): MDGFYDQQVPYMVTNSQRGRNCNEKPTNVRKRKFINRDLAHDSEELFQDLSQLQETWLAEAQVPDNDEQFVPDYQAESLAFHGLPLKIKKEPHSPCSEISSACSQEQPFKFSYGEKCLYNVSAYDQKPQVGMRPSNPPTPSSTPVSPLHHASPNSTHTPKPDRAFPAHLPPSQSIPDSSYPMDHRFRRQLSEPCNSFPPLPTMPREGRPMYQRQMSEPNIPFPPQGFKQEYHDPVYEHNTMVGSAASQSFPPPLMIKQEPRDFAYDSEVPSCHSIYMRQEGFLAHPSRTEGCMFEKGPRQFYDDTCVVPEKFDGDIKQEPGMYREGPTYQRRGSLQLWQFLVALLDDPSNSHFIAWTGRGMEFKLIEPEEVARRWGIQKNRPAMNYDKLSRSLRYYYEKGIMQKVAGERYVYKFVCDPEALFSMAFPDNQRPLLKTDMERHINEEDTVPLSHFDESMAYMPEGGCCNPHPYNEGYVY
SPIB, sequence (Q01892 whole entry): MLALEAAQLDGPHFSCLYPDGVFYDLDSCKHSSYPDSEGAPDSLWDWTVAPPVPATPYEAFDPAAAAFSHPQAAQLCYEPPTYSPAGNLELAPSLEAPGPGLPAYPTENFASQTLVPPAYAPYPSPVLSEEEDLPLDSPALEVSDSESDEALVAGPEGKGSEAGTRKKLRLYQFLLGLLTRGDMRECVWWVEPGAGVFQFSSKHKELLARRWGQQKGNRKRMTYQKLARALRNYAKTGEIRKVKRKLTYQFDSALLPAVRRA
ELF4, sequence (Q99607 whole entry): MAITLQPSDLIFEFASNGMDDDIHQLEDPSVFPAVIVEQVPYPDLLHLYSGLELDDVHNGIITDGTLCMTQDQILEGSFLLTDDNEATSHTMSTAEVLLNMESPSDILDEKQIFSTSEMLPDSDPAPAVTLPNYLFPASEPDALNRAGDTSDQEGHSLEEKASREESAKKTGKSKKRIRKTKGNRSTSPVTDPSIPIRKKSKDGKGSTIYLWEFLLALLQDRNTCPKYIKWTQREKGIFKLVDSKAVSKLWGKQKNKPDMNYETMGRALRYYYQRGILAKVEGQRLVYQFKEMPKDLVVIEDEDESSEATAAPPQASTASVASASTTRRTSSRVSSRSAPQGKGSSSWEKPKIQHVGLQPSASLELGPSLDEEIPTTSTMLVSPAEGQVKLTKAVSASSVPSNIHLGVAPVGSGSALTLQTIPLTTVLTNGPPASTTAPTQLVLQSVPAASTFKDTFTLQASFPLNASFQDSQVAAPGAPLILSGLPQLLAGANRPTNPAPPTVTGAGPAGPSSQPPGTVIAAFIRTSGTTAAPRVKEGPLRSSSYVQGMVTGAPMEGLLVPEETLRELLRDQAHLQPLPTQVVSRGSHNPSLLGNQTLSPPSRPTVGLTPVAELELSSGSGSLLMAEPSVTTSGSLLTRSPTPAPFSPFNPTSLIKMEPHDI

In the case of CGTCAC, the binding signal is 1.24 fold enrichment (6-mer frequency, TF over GST control) in assay [1]; 1.27 fold enrichment (6-mer frequency, TF over GST control) in assay [2]; 1.18 fold enrichment (6-mer frequency, TF over GST control) in assay [3]; 1.31 fold enrichment (6-mer frequency, TF over GST control) in [4]; 1.24 fold enrichment (6-mer frequency, TF over GST control) in [5]; 1.2 fold enrichment (6-mer frequency, TF over GST control) in assay [6]. Further, the binding signal was 1.28 fold enrichment (6-mer frequency, TF over GST control) in assay [7]; 1.18 fold enrichment (6-mer frequency, TF over GST control) in [8]; 1.09 fold enrichment (6-mer frequency, TF over GST control) in assay [9]; 1.26 fold enrichment (6-mer frequency, TF over GST control) in [10]; 1.24 fold enrichment (6-mer frequency, TF over GST control) in assay [11]; 1.18 fold enrichment (6-mer frequency, TF over GST control) in assay [12]. The binding signal in assay [13] is 1.31 fold enrichment (6-mer frequency, TF over GST control); in [14], 1.24 fold enrichment (6-mer frequency, TF over GST control); in assay [15] it was 1.12 fold enrichment (6-mer frequency, TF over GST control); in assay [16], 1.21 fold enrichment (6-mer frequency, TF over GST control); in [17], 1.2 fold enrichment (6-mer frequency, TF over GST control).

On to AGCAGC, for which the binding signal in assay [1] was 1.08 fold enrichment (6-mer frequency, TF over GST control); in assay [2] it was 1.06 fold enrichment (6-mer frequency, TF over GST control); in assay [3] it was 1.11 fold enrichment (6-mer frequency, TF over GST control); in assay [4] it was 1.11 fold enrichment (6-mer frequency, TF over GST control); in assay [5] it was 1.19 fold enrichment (6-mer frequency, TF over GST control); in assay [6] it was 1.1 fold enrichment (6-mer frequency, TF over GST control). Besides, the binding signal in assay [7] was 1.05 fold enrichment (6-mer frequency, TF over GST control); in assay [8] it was 1.11 fold enrichment (6-mer frequency, TF over GST control); in assay [9] it was 1.16 fold enrichment (6-mer frequency, TF over GST control); in assay [10], 1.12 fold enrichment (6-mer frequency, TF over GST control); in assay [11], 1.18 fold enrichment (6-mer frequency, TF over GST control); in assay [12], 1.11 fold enrichment (6-mer frequency, TF over GST control). In addition, the binding signal is 1.14 fold enrichment (6-mer frequency, TF over GST control) in assay [13]; 1.05 fold enrichment (6-mer frequency, TF over GST control) in [14]; 1.07 fold enrichment (6-mer frequency, TF over GST control) in assay [15]; 1.08 fold enrichment (6-mer frequency, TF over GST control) in [16]; 1.17 fold enrichment (6-mer frequency, TF over GST control) in assay [17].
